± gives the standard deviation of the averaged measurements.
T1: ARID4A 568-634 Tudor-knot (domain begin residue: 568, domain end residue: 634), P29374
T1 chain: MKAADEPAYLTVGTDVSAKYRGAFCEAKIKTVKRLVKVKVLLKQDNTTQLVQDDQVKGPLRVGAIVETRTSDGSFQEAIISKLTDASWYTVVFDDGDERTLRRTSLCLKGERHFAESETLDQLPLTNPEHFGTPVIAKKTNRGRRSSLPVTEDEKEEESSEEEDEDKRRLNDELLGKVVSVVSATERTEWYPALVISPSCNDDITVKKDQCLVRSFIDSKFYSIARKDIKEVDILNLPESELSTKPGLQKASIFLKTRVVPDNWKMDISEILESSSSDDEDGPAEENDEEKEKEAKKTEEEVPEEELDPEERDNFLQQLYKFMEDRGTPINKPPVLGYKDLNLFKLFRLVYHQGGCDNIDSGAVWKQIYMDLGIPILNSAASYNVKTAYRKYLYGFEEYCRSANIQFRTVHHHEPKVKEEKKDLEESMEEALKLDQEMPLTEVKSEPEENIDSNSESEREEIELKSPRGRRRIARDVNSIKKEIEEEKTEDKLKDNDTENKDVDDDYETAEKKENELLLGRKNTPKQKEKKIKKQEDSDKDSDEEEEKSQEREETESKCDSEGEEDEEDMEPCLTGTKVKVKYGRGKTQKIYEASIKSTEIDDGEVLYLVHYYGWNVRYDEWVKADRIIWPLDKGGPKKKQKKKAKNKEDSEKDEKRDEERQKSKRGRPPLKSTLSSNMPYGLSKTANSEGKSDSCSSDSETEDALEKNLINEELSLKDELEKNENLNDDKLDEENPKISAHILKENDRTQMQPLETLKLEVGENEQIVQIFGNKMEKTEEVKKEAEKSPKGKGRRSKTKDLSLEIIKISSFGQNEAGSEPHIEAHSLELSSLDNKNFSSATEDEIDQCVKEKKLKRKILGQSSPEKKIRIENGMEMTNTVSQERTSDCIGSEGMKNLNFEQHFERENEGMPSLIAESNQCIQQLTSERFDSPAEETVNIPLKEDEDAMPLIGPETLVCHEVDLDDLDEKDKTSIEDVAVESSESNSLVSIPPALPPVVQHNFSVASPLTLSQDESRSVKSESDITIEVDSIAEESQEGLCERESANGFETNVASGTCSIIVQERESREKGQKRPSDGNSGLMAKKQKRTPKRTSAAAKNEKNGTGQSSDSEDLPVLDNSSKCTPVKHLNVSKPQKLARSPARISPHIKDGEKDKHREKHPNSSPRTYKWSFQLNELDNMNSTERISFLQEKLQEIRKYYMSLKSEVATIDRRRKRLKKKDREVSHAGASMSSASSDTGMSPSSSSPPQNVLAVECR

T2: ALDOA 1-364 Glycolytic (domain begin residue: 1, domain end residue: 364), P04075
T2 chain: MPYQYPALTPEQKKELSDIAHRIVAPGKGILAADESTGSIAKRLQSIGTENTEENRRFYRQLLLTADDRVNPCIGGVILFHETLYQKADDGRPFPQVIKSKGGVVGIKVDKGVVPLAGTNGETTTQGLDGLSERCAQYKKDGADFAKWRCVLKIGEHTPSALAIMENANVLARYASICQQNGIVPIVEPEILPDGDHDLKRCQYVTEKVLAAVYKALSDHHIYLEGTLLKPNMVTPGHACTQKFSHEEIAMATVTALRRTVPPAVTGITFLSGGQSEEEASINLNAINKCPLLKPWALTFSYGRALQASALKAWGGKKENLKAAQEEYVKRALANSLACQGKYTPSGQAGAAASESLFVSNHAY

T3: ARFGEF2 639-829 Sec7 (domain begin residue: 639, domain end residue: 829), Q9Y6D5
T3 chain: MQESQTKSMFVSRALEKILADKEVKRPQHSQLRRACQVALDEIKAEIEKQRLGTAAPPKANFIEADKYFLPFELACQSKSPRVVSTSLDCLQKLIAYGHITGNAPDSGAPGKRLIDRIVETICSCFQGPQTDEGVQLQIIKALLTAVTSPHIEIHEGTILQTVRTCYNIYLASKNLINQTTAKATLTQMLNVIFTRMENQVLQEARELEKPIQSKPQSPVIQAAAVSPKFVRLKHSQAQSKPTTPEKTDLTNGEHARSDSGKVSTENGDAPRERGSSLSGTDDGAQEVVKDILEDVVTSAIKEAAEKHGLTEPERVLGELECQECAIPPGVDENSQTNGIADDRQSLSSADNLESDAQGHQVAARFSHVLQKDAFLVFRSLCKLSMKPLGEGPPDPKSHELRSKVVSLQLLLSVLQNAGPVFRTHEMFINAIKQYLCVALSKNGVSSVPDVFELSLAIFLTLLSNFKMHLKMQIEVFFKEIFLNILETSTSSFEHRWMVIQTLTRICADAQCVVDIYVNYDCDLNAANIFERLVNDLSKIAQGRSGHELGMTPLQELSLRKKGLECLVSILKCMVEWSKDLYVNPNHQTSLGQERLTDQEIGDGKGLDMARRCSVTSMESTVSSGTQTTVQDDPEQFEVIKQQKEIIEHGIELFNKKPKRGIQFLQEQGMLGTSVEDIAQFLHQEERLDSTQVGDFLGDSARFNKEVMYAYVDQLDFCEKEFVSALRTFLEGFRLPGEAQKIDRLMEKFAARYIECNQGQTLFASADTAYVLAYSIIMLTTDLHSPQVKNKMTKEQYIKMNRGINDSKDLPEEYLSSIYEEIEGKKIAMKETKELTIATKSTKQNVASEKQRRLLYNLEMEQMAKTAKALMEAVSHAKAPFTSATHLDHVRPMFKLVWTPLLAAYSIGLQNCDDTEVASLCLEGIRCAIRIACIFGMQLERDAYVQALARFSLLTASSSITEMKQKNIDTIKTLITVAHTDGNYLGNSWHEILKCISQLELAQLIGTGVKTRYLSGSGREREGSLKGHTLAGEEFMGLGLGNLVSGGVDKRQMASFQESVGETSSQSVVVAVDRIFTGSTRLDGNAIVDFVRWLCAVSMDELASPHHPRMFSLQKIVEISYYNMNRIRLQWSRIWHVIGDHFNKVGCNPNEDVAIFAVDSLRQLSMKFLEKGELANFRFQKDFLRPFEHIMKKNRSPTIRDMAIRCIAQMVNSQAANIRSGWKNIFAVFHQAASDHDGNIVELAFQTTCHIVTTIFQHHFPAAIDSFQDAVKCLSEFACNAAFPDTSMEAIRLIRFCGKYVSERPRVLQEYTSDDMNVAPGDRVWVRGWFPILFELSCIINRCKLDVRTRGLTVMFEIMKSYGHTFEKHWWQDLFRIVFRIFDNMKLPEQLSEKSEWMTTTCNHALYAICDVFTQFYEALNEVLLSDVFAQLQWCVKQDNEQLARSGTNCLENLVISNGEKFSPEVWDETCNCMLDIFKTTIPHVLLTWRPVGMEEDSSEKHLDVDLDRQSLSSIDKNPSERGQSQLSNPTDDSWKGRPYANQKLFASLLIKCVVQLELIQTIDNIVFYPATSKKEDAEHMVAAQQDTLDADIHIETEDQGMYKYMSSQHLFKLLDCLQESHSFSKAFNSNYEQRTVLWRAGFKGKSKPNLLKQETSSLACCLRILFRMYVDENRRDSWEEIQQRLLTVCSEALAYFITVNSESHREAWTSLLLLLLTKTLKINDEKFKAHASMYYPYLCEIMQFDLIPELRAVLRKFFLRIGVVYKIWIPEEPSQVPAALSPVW

T4: TDRD1 261-449 TUDOR (domain begin residue: 261, domain end residue: 449), Q9BXT4
T4 chain: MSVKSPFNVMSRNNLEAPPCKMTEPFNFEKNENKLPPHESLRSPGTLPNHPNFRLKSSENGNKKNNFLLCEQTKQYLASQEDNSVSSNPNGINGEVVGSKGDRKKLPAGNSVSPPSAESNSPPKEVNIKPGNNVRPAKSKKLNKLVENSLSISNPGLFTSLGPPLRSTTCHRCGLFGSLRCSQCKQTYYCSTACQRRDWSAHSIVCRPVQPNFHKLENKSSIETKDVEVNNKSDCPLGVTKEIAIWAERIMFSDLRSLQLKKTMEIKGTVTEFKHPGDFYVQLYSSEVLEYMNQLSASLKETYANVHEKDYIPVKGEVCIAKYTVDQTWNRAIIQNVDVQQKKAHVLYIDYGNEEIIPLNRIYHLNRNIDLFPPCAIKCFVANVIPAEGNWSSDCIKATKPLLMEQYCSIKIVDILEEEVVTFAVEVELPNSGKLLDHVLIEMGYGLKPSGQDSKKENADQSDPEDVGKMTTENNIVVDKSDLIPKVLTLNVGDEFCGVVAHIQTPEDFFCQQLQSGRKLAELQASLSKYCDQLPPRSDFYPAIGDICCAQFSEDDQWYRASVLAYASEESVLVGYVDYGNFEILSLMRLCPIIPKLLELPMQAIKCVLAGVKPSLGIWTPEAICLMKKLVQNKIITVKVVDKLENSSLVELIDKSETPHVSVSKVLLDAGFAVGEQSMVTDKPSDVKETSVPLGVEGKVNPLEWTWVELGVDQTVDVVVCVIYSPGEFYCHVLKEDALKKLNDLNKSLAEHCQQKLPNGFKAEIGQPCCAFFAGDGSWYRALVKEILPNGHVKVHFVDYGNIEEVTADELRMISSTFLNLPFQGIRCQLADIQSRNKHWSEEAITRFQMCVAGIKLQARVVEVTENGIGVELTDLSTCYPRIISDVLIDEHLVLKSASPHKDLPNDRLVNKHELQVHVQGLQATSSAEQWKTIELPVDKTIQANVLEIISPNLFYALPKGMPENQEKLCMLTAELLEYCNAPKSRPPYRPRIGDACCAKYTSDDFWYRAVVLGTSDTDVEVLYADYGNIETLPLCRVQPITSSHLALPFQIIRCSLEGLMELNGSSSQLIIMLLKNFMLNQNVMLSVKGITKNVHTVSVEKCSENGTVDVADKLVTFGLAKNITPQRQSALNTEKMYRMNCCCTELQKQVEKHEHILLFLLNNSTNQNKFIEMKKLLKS


Molecular target: T1, ARID4A 568-634 Tudor-knot (domain begin …
Test: phage ELISA signal ratio (GST-PRM binding over GST background); higher = stronger binding of peptide-phage to the PRM
Protocol: (§1)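 Phage-displayed random hexadecapeptides (Cys-free, flanked by invariant Gly linkers, fused to the M13 P8 major coat protein) were selected over 5 rounds against GST-fused human PRM domains. Individual clones from rounds 4-5 were tested by phage ELISA, and positive clones binding the target but not GST were sequenced. Values are the ELISA signal ratio of target over background (GST); the background signal is given separately.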

Binder	phage ELISA signal ratio
YYWDTILVDNPEWHQL	4.22
WVMPGMEELNIFENMF	3.49
HFIELMYDAPEMHMPW	5.33 ± 1.7
DYMSHLFDTMSGVQFQ	6.29

Molecular target: T2, ALDOA 1-364 Glycolytic (domain begin …
Test: as above
Protocol: as §1

Binder	phage ELISA signal ratio
EFLWDPVQEMHVMVNE	5.28
VQWQERYTDYTFENVT	24.7

Molecular target: T3, ARFGEF2 639-829 Sec7 (domain begin …
Test: as above
Protocol: as §1

Binder	phage ELISA signal ratio
LTREHVQWDGVMHWIM	16.4

Molecular target: KMT2C 1055-1137 PHD (domain begin residue: 1055, domain end residue: 1137)
Test: as above
Protocol: as §1

Binder	phage ELISA signal ratio
HFIELMYDAPEMHMPW	6.76

Molecular target: T4, TDRD1 261-449 TUDOR (domain begin …
Test: as above
Protocol: as §1

Binder	phage ELISA signal ratio
DYMSHLFDTMSGVQFQ	8.02
